Experimental findings from PubChem BioAssay AID868 (SRMLSC, 2007) are described below.

Screen size: about 190,000 compounds; about 3,500 (1.8%) were called active.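 Rule for the calls: active = inhibition above a set limit, 3 SD over mean compound inhibition (cut at about 8.4% in these data); inactive = the rest.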 This excerpt belongs to a sample that is enriched for actives.

This experiment is described as follows: RAM signaling blockers in budding yeast – dse1pr::URA3 reporter, 5-FOA selection, primary screen (AID 868).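 Note: 0% = DMSO-only wells with no growth and 100% = 10 µM 1-NA-PP1 full growth; inhibition rescues growth on 5-FOA so higher OD means more RAM inhibition.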 As to conditions: S. cerevisiae dse1pr::URA3 reporter, 5-FOA growth OD615, 2 d; at 50 µM; active compounds read high; analog-sensitive cbk1-as2 kinase mutant strain.
As a reminder, the inhibition is the relative decrease from the control value, in per cent. Regarding `C(=N\N1CCN(c2ccccn2)CC1)/C1=C(N2CCOCC2)C(=C/c2ccccc2)/CC1`, the inhibition is -0.25% (inactive). Under `COc1cccc(NC(=S)NCc2ccccn2)c1` stands 2.63% (inactive). As to `Cc1cc(OC(=O)c2ccccc2Cl)ccc1N1C(=O)CCC1=O`, the inhibition was -1.28% (inactive). Under `CC1=C(C)CC(C(=O)NC(C)CCc2ccccc2)C(C(=O)O)C1` (configuration not stated) stands 0.85% (inactive); under `CCOC(=O)c1sc(/N=C/C2=C(O)CC(C)(C)CC2=O)c(C(=O)OCC)c1C`, 4.52% (inactive); under `O=C(NCc1ccccc1)C1=C[C@@H](C2CCCCC2)C[C@@H](OCc2ccc(CO)cc2)O1`, 16.7% (active). As to `O=C(NCCCNc1ccc([N+](=O)[O-])cc1Cl)c1ccccc1F`, the inhibition was 1.43% (inactive). Next, `Cc1noc(C)c1COc1ccc2ccc(=O)oc2c1`: 0.12% (inactive); `COC(=O)c1sccc1NC(=O)c1csc2c1CCCC2`: 12% (active); `CCOc1ccc(Oc2nc(C)cc(OC)n2)nn1`: 0.41% (inactive).

Take `O=C(CSCc1ccc(Br)cc1)Nc1ccc(S(=O)(=O)N2CCCCCC2)cc1`: the inhibition is 19.5% (active).

For the compound `Cc1cccc(Cn2c(SCCO)nc3c2c(=O)n(C)c(=O)n3C)c1`, the inhibition was 0.88% (inactive). `CCOC(=O)c1sc2nc(CSc3ccccc3)[nH]c(=O)c2c1C`: the inhibition was 2.26% (inactive). Next, `CCn1c(COc2ccccc2)nnc1SCC(=O)Nc1ccc2c(c1)OCCO2`: 9.4% (active). As for `C/C(=N\Nc1nc(N2CCOCC2)nc(N2CCOCC2)n1)c1ccc([N+](=O)[O-])cc1`, the inhibition is 1.78% (inactive). Under `Cc1ccc(NC(=O)CN2CCCCC2)c2c1CC(C)(C)O2` stands 0.63% (inactive); under `Cn1nc(C(F)(F)F)c(C(=O)Nc2cccc(C(F)(F)F)c2)c1SCc1ccc(Cl)cc1`, 7% (inactive); under `CCOC(=O)/C(C#N)=C/c1ccc(N2CCCCC2)cc1`, 1.57% (inactive). Consider `COc1ccccc1NC(=O)/C=C/C(=O)O`, for which the inhibition was 2.02% (inactive). For the compound `COc1cccc(NC(=O)c2ccc3c(SCC(=O)O)c4c(nc3c2)CCCC4)c1`, the inhibition is 6.04% (inactive). For the compound `O=C(CN1CCOCC1)Nc1c(Cl)cc(Cl)cc1Cl`, the inhibition was -0.37% (inactive). Next, `Cc1ccc(NC2=C(Cl)C(=O)OC2OC(=O)c2ccccc2C)cc1` (configuration not stated): 12.9% (active); `COc1ccc2cc(CCl)c(Cl)nc2c1`: 0.27% (inactive).

On to `CCCCc1nc(NCc2ccccc2)c(C#N)c2c1CCCC2`, for which the inhibition was 8.74% (active).

Turning to `O=C(c1cc2sccc2n1Cc1ccc(F)cc1)N1CCc2ccccc21`, the inhibition was 2.22% (inactive). With `COc1cccc(NC(=S)NC(=O)c2c(Cl)c(C)nn2C)c1`, the inhibition was 8.92% (active). Next, `COc1ccc2c(c1)CCc1c(C(=O)Nc3c(C)n(C)n(-c4ccccc4)c3=O)noc1-2`: 3.23% (inactive); `O=C(NCc1ccccc1)C1CCCN(c2nc3ccsc3c(=O)s2)C1` (configuration not stated): 3.39% (inactive); `CC(C)OCCCNC(=O)c1ccc(C2SCC(=O)N2Cc2ccco2)cc1` (configuration not stated): 1.08% (inactive). Next, `Cc1c(NC(=S)Nc2ccccc2)c(=O)n(-c2ccccc2)n1C`: 2.71% (inactive); `O=C1c2ccccc2C(=O)N1CCCc1nc(-c2ccccc2)no1`: 3.93% (inactive); `O=C(CCN1C(=O)/C(=C/c2cccs2)SC1=S)NNC(=O)c1cccc(O)c1`: 9.69% (active). Take `Cc1ccc(SCC(=O)c2cc(C)c(OC(=S)N(C)C)c(C)c2)cc1`: the inhibition is 9.5% (active).

Consider `O=C(COC(=O)c1n[nH]c2ccccc12)NCc1ccccc1`, for which the inhibition is 8.45% (active). For the compound `O=C(NNC(=O)c1cc2c(s1)CCCC2)c1ccccc1`, the inhibition was 9.1% (active).

Take `CC(=O)NC1C(OCc2ccccc2)OC(COC(C)=O)C(OC(C)=O)C1OC(C)=O` (configuration not stated): the inhibition is 1.66% (inactive).

On to `NC(N)=Nc1nc2ccc(Br)cc2c(=O)[nH]1`, for which the inhibition is -0.37% (inactive). Under `Cc1ccc(N2CCN(C3=NC(=O)/C(=C\c4cccs4)S3)CC2)cc1` stands 2.02% (inactive); under `COC(=O)[C@H](C)[C@H]1C[C@]1(C)[C@H](NC(=O)OCc1ccccc1)c1ccccc1`, 8.31% (inactive); under `CN1CCN(S(=O)(=O)c2cccc(C(=O)N3CCc4ccccc43)c2)CC1`, 1.24% (inactive). For the compound `O=C(CN1CCN(C/C=C/c2ccccc2)CC1)Nc1ccc(F)cc1F`, the inhibition was 0.69% (inactive). For the compound `O=C(CCCNS(=O)(=O)c1cccc2nsnc12)NCCN1CCN(c2ccccc2F)CC1`, the inhibition is -1.28% (inactive).

`CN(CC(=O)Nc1ccc(S(=O)(=O)N2CCCC2)cc1)Cc1ccc(Cl)c(Cl)c1`: the inhibition is -0.13% (inactive).

As for `Cc1ccc(-c2csc(N(Cc3ccco3)C(=O)c3cccs3)n2)cc1`, the inhibition was 8.42% (active). `COc1ccc(-n2nc3c(c2NC(=O)Cc2cccc(C)c2)CS(=O)C3)cc1` (configuration not stated): the inhibition is 0.7% (inactive). Take `Cc1cccc(/C(N)=N/OC(=O)c2ccccc2Cl)c1`: the inhibition was -0.84% (inactive).

As to `COc1ccc2c(c1)CCc1c(C(=O)N3CCCC3)noc1-2`, the inhibition was 2.15% (inactive). In the case of `CCOc1ccc(NC(=S)N2CCCCCC2)cc1`, the inhibition was 0.12% (inactive). As for `COc1ccc(OC)c(-n2c(=S)[nH]c3cc(C(=O)N4CCCCC4)ccc3c2=O)c1`, the inhibition is 8.46% (active). Regarding `Cc1ccccc1-c1nc(CS(=O)(=O)CC(=O)N2CCc3ccccc3C2)c(C)o1`, the inhibition is 3.54% (inactive). Regarding `COc1cccc(OC)c1C(=O)Nc1ccc(N2CCCCC2)cc1`, the inhibition is 0.91% (inactive). For `Cc1ccc(C2CC(=O)NC(SCC(=O)OCc3ccccc3)=C2C#N)o1` (configuration not stated), the inhibition is 0.38% (inactive). As for `N/C(=N/O)c1cccn1Cc1ccccc1[N+](=O)[O-]`, the inhibition was 0.13% (inactive). Under `Cc1ccc(C(=O)/C=C/Nc2ccc(S(=O)(=O)Nc3onc(C)c3C)cc2)cc1` stands 11% (active); under `Cc1cccc(N=Nc2c(C)[nH]n(-c3ccccc3)c2=O)c1`, 7.54% (inactive); under `COCC(C)NCc1cc(Br)ccc1OC` (configuration not stated), 1.56% (inactive). Next, `COc1cccc(NS(=O)(=O)c2ccc3[nH]cc(C(=O)NCCCOC(C)C)c(=O)c3c2)c1`: 9.49% (active); `O=C1Oc2ccccc2C(=O)/C1=C/c1ccccc1O`: 0.25% (inactive); `Cc1ccc(Cl)cc1NC(=O)COC(=O)C1CCCCC1`: 1.91% (inactive). Next, `COc1cc(NC(=S)N2CCCC(C)C2)cc(OC)c1OC` (configuration not stated): 2.19% (inactive). For the compound `CN1CCN(C(=O)CCc2ncc(C(F)(F)F)cc2Cl)CC1`, the inhibition was -0.55% (inactive). Next, `CCC(C(=O)Nc1ccc(C(C)C)cc1)c1ccccc1` (configuration not stated): 3.4% (inactive); `O=C(NCc1ccccc1)C1=C[C@@H](c2ccc(C(F)(F)F)cc2)C[C@@H](OCc2ccc(CO)cc2)O1`: 12.2% (active). Next, `CCOC(=O)c1c(NC(=S)NC(=O)c2ccco2)sc2c1CCCC2`: 4.55% (inactive); `O=C(CCC(=O)c1cccs1)NCc1ccccc1`: 1.52% (inactive).

On to `Cc1sc2c(c1C)c(=O)n(-c1ccccc1)c(=O)n2CC(=O)NCC1CCCO1` (configuration not stated), for which the inhibition was 1.92% (inactive).

Consider `Cc1cccc(NC(=O)Cn2c(=O)n(Cc3ccccc3)c(=O)c3c(C)c(C)sc32)c1`, for which the inhibition is 2.47% (inactive). For the compound `COc1ccc(-c2noc(-c3ccc(C)cc3)n2)cc1`, the inhibition is 7.68% (inactive). Next, `Cc1ccc(-c2noc(CSc3nnc(-c4ccncc4)n3-c3ccc(F)cc3)n2)cc1`: 2.42% (inactive); `COCc1c(N)c(C)nc(Cl)c1C#N`: 0.6% (inactive); `COc1cc(C2C(C(=O)c3ccc(C)o3)=C(O)C(=O)N2CCc2ccccc2)ccc1O` (configuration not stated): 9.49% (active).

Regarding `COc1ccc(CC(=O)NCc2nnc(SCC(=O)Nc3nccs3)n2C)cc1`, the inhibition is 6.82% (inactive). Under `CCN1CCc2c(C#N)c(NCc3ccccc3)nc(NCCO)c2C1` stands 1.86% (inactive); under `COC(=O)Cc1ccc(Oc2ncc(C(F)(F)F)cc2Cl)cc1`, 0.6% (inactive); under `COc1ccccc1Cc1nc(-c2ccc(C)cc2)no1`, 0% (inactive). Regarding `COc1cc(CN2CCN(Cc3ccc(C)cc3)CC2)c([N+](=O)[O-])cc1OC`, the inhibition was -0.12% (inactive). For the compound `O=C(Cc1coc2ccc3ccccc3c12)NCc1cccs1`, the inhibition was 1.23% (inactive). Under `Cn1c(=O)c2c(ncn2CC(=O)N/N=C/c2cn[nH]c2-c2ccc(F)cc2)n(C)c1=O` stands 1.49% (inactive). Under `COc1cccc(NC(=O)CN(C)C(C)C(=O)Nc2ccc(C#N)cc2)c1` (configuration not stated) stands 1.87% (inactive); under `Nc1cc(C(F)(F)F)ccc1N1CCOCC1`, 2.42% (inactive); under `Cc1c(NS(=O)(=O)c2ccc(NC3CCCC3)c([N+](=O)[O-])c2)c(=O)n(-c2ccccc2)n1C`, 4.03% (inactive). For `Cc1ccc(-c2noc(CN3CCN(Cc4ccccc4)CC3)n2)cc1`, the inhibition is 1.83% (inactive). For the compound `CCOC(=O)CN(C)Cc1c[nH]c2ccccc12`, the inhibition was 4.1% (inactive). Under `CCOC(=O)C1CCN(CCC(=O)Nc2cccc(C)c2)CC1` stands 0.78% (inactive); under `N#CC(=C1SC=CS1)c1nc(-c2ccccc2)cs1`, 3.35% (inactive). With `Cc1ccc(C(=O)NCCNC(=O)c2ccccc2)cc1`, the inhibition is 0.24% (inactive). Next, `C/C(N)=C(/C#N)C(=O)COC(=O)c1cc(-c2cccc(Br)c2)nc2ccccc12`: 4.74% (inactive). Under `CC(C)Oc1ccc(CCc2n[nH]c(=S)n2Cc2ccccc2)cc1` stands 6.59% (inactive); under `Cc1ccc(NC(=O)C(=O)NCc2ccco2)c(C)c1`, 4.33% (inactive); under `COC(=O)c1ccc(C2C(Oc3ccccc3C)C(=O)N2CCc2ccc(OC)c(OC)c2)cc1` (configuration not stated), 12.4% (active). As for `CC(=O)N1CCN(c2cccc(C)c2C)CC1`, the inhibition is 2.09% (inactive). Under `CCCCN1C(=O)c2ccc(C(=O)Nc3ccc(S(=O)(=O)N(C)C)cc3)cc2C1=O` stands 3.73% (inactive).
